This is a sample that favours compounds with a hit; in the whole collection about 6.8% have one here.
PINK1 modulator = PINK1 expression modulation. AID 624263. Potency, µM (highest dose often 76.6 µM), for the others: top-dose activation (PINK1 increase), actives largely listed as activators. 0.2% of 410,000 active. PINK1 immunofluorescence, high-content cytometry, 24 h; active = well fitted activation curve with a large enough effect; inconclusive = small, poorly fitted or top-dose-only effect; cell line not stated here; also: % of control where 0% means no effect; nearly all actives have a fitted effect of over 65% in size
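PINK1 protein level read as immunofluorescence by microplate cytometer in a fixed, stained stable cell line after 24 h exposure to five compound concentrations, with CCCP as control.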
KB-3-1 tox = KB-3-1 parental cell cytotoxicity | 1.4% of 400,000 active | Potency, µM (titrated, usually from 46.1 µM), actives largely listed as cytotoxic | AID 1347075 | KB-3-1 viability, CellTiter-Glo ATP luminescence, 72 h; also: % is scaled to controls: 0 for no effect and ±100 for the full control effect; nearly all actives have a fitted effect of over 60% in size
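Cytotoxicity measured as CellTiter-Glo luminescence after 72 h at 37 C. Compound titrations were pinned onto drug-naive KB-3-1 parental adenocarcinoma cells grown in DMEM with 10% FBS, and normalized data fitted to concentration-response curves.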
MCF10A rereplic = induces DNA re-replication in MCF 10a normal breast cells | MCF 10A DNA re-replication, Hoechst nuclear intensity, 48 h | AID 624296 | 2.9% of 350,000 active | Potency, µM (top dose mostly 46.1 µM), for the others: at the top dose activity, positive = re-replication, hits mostly activators; also: % of control where 0% means no effect; nearly all actives have a fitted effect of over 50% in size
PTAP TSG101 blk = blocks PTAP/TSG101 interaction to inhibit HIV-1 budding; Q99816; 340,000 tested, under 10 active; Potency, µM (top dose mostly 115 µM), for inactives: top-dose activity change, negative = inhibition, usual class: inhibitors; Fluorescence polarization, FITC-PTAP peptide / Tsg101 binding; active = well fitted inhibition curve with a large enough effect in the main read-out, with a control signal flat, not every such curve was filed as active; inconclusive = small, poorly fitted or top-dose-only effect, or effect the other way, or a change in a side signal; inactive = no such curve, though single readings can be large or run the other way; also: % of control where 0% means no effect
Target sequence (Q99816 whole entry, looked up): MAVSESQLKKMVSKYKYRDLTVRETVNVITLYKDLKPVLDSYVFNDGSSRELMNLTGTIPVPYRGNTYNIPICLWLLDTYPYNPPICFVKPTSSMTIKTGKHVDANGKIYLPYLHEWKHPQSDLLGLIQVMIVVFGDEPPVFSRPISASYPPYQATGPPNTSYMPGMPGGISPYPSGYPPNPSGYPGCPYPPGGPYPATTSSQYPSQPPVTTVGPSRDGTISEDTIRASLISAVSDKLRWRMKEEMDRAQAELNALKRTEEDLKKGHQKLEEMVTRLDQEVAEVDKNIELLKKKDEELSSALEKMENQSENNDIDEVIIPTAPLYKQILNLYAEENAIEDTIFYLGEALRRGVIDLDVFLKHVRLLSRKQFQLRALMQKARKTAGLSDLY
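FP read-out: FITC-PTAP peptide, 50 nM final, binding Tsg101 binding domain, 10 uM final; 20 min, r.t.; 10 mM HEPES pH 7.5, 0.15 M NaCl, 0.01% Tween 20, 3 mM EDTA, 0.1 mM TCEP.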
KB-V1 cytotox = KB-V1 MDR subline cytotoxicity; KB-V1 MDR cells viability, CellTiter-Glo, 72 h; AID 1347076; 3.4% of 400,000 active; Potency, µM (series often up to 46.1 µM), most hits filed as cytotoxic; also: % is scaled to controls: 0 for no effect and ±100 for the full control effect; nearly all actives have a fitted effect of over 60% in size
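Compound-treated KB-V1 multidrug-resistant cells, 72 h, 37 degrees C; viability by CellTiter-Glo. Fitted qHTS curves give the values.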
SW480 rereplic = induces DNA re-replication in SW480 colon adenocarcinoma cells; Potency, µM (titrated, usually from 46.1 µM), for the others: top-dose re-replication activation, hits mostly activators; AID 624297; 1.8% of 340,000 active; SW480 DNA re-replication, Hoechst DNA content imaging, 48 h; also: % of control where 0% means no effect; nearly all actives have a fitted effect of over 55% in size
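Compounds, transferred as 23 nL by pin tool, were incubated with cells for 48 hr; DNA content per nucleus was then quantified by Hoechst staining and fluorescence plate imaging.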
An asterisk follows results filed as active; ! = not active in a repeat; [ ] = dose if it differs, or a comment. Unless noted, calls follow the shape of the dose curve; as a rule, active = well fitted curve in the direction sought with a large enough effect; inconclusive = small, poorly fitted or top-dose-only effect, or another doubt; inactive = no such curve, though single readings can be large; an effect the other way counts as inactive or inconclusive. Potency is read from the fitted curve at half-maximal effect.

Nc1cc(=O)[nH]c(SCCSc2ccccc2F)n1 was read as PINK1 modulator 1%, KB-3-1 tox inconclusive, MCF10A rereplic 9%, PTAP TSG101 blk -2%, KB-V1 cytotox inconclusive and SW480 rereplic 0%.
COc1ccc(-c2cc(C(=O)N/N=C/c3ccc(OC)c(COCC(F)(F)C(F)F)c3)c3ccccc3n2)c(OC)c1 was read as PINK1 modulator 2%, KB-3-1 tox inactive, MCF10A rereplic 23µM*, PTAP TSG101 blk 1%, KB-V1 cytotox inactive and SW480 rereplic 17%.
For Cc1ccc2[nH]c(=O)c(C3C(C#N)=C(N)Oc4c3ccc3cccnc43)cc2c1 (stereo not drawn) the results were PINK1 modulator 8%, KB-3-1 tox 16µM*, MCF10A rereplic inconclusive, PTAP TSG101 blk -7%, KB-V1 cytotox 2.6µM* and SW480 rereplic inconclusive.
Screening Nc1ccc2nn(-c3ccccc3)nc2c1 returned PINK1 modulator 1%, KB-3-1 tox inactive, MCF10A rereplic 18µM*, PTAP TSG101 blk 3%, KB-V1 cytotox inactive and SW480 rereplic 15µM*.
Cc1ccc2nc(-c3ccccn3)c(NC3CCCC3)n2c1 was read as PINK1 modulator 11%, KB-3-1 tox inactive, MCF10A rereplic inconclusive, PTAP TSG101 blk -5%, KB-V1 cytotox inactive and SW480 rereplic 16µM*.
For CCN(CC)CCCNC(=O)c1nn(-c2ccc(OC)cc2)c(=O)c2c1c1ccccc1n2C the results were PINK1 modulator -1%, KB-3-1 tox inactive and KB-V1 cytotox inactive.
Cc1cc2c(cc1C)N[C@]1(C[C@H]3CCCC(=O)N4CC[C@@H](C1)[C@@H]34)C(=NC(C)(C)CC(C)(C)C)N2 was read as PINK1 modulator 1%, KB-3-1 tox inconclusive, MCF10A rereplic 37%, PTAP TSG101 blk -1%, KB-V1 cytotox 21µM*! and SW480 rereplic inconclusive.
Screening O=C(Nc1cc(Cl)cc(Cl)c1)c1cccc(OC(F)F)c1 returned PINK1 modulator inconclusive, KB-3-1 tox 13µM*, MCF10A rereplic inconclusive, PTAP TSG101 blk -2%, KB-V1 cytotox 16µM* and SW480 rereplic 3%.
Screening COc1ccc(-c2csc(NC(=O)CSc3nnc(Nc4ccccc4C)s3)n2)cc1 returned PINK1 modulator -1%, KB-3-1 tox inactive, MCF10A rereplic inconclusive, PTAP TSG101 blk -6%, KB-V1 cytotox inactive and SW480 rereplic 5.8µM*.
`Cn1cnc([N+](=O)[O-])c1Sc1ncnc2nc[nH]c12` gave PINK1 modulator 3%, KB-3-1 tox 1.8µM*, MCF10A rereplic inconclusive, PTAP TSG101 blk -5%, KB-V1 cytotox inconclusive and SW480 rereplic 6%.
O=C(NC1CCCC1)C(c1ccco1)N(Cc1ccccc1)C(=O)c1csnn1 (stereo not drawn) was read as PINK1 modulator -16%[38.3 µM], KB-3-1 tox inactive, MCF10A rereplic 2%, PTAP TSG101 blk -6%, KB-V1 cytotox 13µM* and SW480 rereplic -2%.
`Cc1c(C(=O)N(Cc2cccc(F)c2)C2CCS(=O)(=O)C2)oc2cc(Br)ccc12` (stereo not drawn) gave PINK1 modulator -1%, KB-3-1 tox inactive and KB-V1 cytotox inactive.
`O=C1N/C(=C\c2ccccc2)c2ccccc21` gave PINK1 modulator inconclusive, KB-3-1 tox inactive, MCF10A rereplic 18µM*, PTAP TSG101 blk -4%, KB-V1 cytotox inconclusive and SW480 rereplic inconclusive.
Cc1ccc(NC(=O)C2CCN(C(=O)c3cnn(-c4ccccc4)c3-n3cccc3)CC2)cc1C was read as PINK1 modulator 0%, KB-3-1 tox inactive and KB-V1 cytotox inactive.
Screening CN(C)c1ccc(C2CNC(c3ccc(Cl)c([N+](=O)[O-])c3)c3[nH]c4ccccc4c32)cc1 (stereo not drawn) returned PINK1 modulator 0%, KB-3-1 tox inconclusive, MCF10A rereplic 4.1µM*, PTAP TSG101 blk -3%, KB-V1 cytotox inactive and SW480 rereplic 15µM*.
O=C(CSc1oc(-c2ccccc2)nc1S(=O)(=O)c1ccc(Cl)cc1)c1ccccc1 was read as PINK1 modulator -1%, KB-3-1 tox inactive and KB-V1 cytotox inactive.
For O=C(NCCS(=O)(=O)NCCc1ccccc1)c1ccccc1 the results were PINK1 modulator -2%, KB-3-1 tox inactive, MCF10A rereplic 0%, PTAP TSG101 blk -1%, KB-V1 cytotox 16µM* and SW480 rereplic -5%.
COCCn1c(CNC(=O)c2ccccc2C)nc2cccnc21 was read as PINK1 modulator -1%.
Screening COc1cccc(NC(=O)CSc2nc3c(sc4ccccc43)c(=O)n2CCCN2CCCC2)c1 returned PINK1 modulator 1%, KB-3-1 tox inactive, MCF10A rereplic 18µM*, PTAP TSG101 blk -11%, KB-V1 cytotox inactive and SW480 rereplic inconclusive.
For CC(=O)N(C)c1ccc(N=Cc2cc3c(cc2[N+](=O)[O-])OCO3)cc1 the results were PINK1 modulator 6%, KB-3-1 tox inactive, MCF10A rereplic 11%, PTAP TSG101 blk -2%, KB-V1 cytotox inactive and SW480 rereplic -22%.
CCn1c(SC)nc2c(c1=O)SC(C)C2 (stereo not drawn) was read as KB-3-1 tox inactive, MCF10A rereplic 21µM*, PTAP TSG101 blk -4%, KB-V1 cytotox inactive and SW480 rereplic -17%.
`O=C(CSc1ccccc1)N/N=C/c1ccccc1O` gave PINK1 modulator 0%, KB-3-1 tox inactive, MCF10A rereplic 10%, PTAP TSG101 blk -6%, KB-V1 cytotox inactive and SW480 rereplic inconclusive.
Screening Cc1c(Nc2nc(-c3ccc(Cl)cc3)cs2)c(=O)n(-c2ccccc2)n1C returned PINK1 modulator -2%, KB-3-1 tox inconclusive, MCF10A rereplic 6%, PTAP TSG101 blk 5%, KB-V1 cytotox 7.3µM* and SW480 rereplic 2%.
For O=C(N/N=C/c1ccco1)c1cc(-c2ccncc2)nc2ccccc12 the results were PINK1 modulator 8%, KB-3-1 tox inconclusive, MCF10A rereplic inconclusive, PTAP TSG101 blk -1%, KB-V1 cytotox inactive and SW480 rereplic 16µM*.
For COC(=O)C(CCSC)NS(=O)(=O)c1ccc(Cl)cc1 (stereo not drawn) the results were PINK1 modulator 0%, KB-3-1 tox inactive, MCF10A rereplic -6%, PTAP TSG101 blk -2%, KB-V1 cytotox inconclusive and SW480 rereplic -6%.
Screening Cc1ccc(CNC(=O)COC(=O)Cc2ccc(-c3ccccc3)cc2)cc1 returned PINK1 modulator inconclusive, KB-3-1 tox inactive, MCF10A rereplic inconclusive, PTAP TSG101 blk -2%, KB-V1 cytotox inconclusive and SW480 rereplic inconclusive.
